Only some compounds are listed: those with a hit (about 3.8% of all), similar ones and a draw of the others.
PAFAH2 FP inh = inhibitors of human PAFAH2. Q99487. hit rate 0.99% among 340,000. AID 492956. recombinant PAFAH2, FP-rhodamine activity probe, fluorescence polarization. inhibition, % at 3.39 µM;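 active = inhibition above the mean over all tested compounds plus 3 SD, cut at about 30% in these data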;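 note: inhibitors block probe labeling of enzyme so polarization drops; 0% = enzyme with DMSO and 100% = wells lacking PAFAH2 protein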
PAFAH1B3 inh = inhibitors of human PAFAH1B3. hit rate 0.28% among 340,000. AID 492972. recombinant PAFAH1B3, FP-rhodamine probe, fluorescence polarization. inhibition, % at 3.39 µM. Q15102;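 active = inhibition above the screen-wide average of all tested compounds plus 3 SD, cut at about 25% in these data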;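 note: 0% = enzyme with DMSO only and 100% = wells lacking PAFAH1B3 protein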
pPAFAH inh = pPAFAH (human) enzyme inhibition. Q13093. recombinant pPAFAH, FP-rhodamine probe fluorescence polarization. inhibition, % at 3.39 µM. hit rate 1.5% among 330,000. AID 463082;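 active = inhibition above the mean inhibition across the screen plus 3 SD, cut at about 25% in these data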;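 note: inhibitors block binding of the rhodamine activity-based probe so polarization drops; 0% = enzyme with DMSO and 100% = wells lacking pPAFAH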
Target sequence (Q13093 whole entry, looked up): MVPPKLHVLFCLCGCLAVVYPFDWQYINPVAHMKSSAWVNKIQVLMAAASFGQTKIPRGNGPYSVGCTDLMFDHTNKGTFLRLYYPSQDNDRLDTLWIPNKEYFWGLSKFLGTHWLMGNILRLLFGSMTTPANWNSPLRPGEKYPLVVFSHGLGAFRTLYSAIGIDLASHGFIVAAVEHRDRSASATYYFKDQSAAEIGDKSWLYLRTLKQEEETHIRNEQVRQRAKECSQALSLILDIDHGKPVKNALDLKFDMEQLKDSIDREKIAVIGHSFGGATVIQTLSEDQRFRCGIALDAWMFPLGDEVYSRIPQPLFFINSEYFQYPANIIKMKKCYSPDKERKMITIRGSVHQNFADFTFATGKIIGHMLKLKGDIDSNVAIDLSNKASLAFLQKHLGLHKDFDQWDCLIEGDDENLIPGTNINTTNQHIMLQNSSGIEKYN
Pemphigus Ab inh = human desmoglein-3 autoantibody binding inhibition; hit rate 0.48% among 310,000; DSG3-coupled beads, scFv-anti-DSG3-GFP binding, flow cytometry; active compounds read low; AID 588358; binding (percent of control), % at 10 µM; P32926;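 active = binding more than 3 SD below its plate's average and above zero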;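 note: hits lower antibody fragment binding to DSG3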
PAFAH1B2 inh = blocks human PAF acetylhydrolase 1b catalytic subunit 2. P68402. recombinant PAFAH1B2, FP-rhodamine activity probe, fluorescence polarization. inhibition, % at 3.39 µM. hit rate 1.2% among 340,000. AID 492953;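 active = inhibition above the mean of all tested compounds plus 3 SD, cut at about 24% in these data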;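 note: 0% = enzyme with DMSO and 100% = wells lacking PAFAH1B2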
PfM18AAP inh = PfM18AAP enzyme inhibition; recombinant PfM18AAP, H-Glu-NHMec fluorogenic cleavage; inhibition, % at 7.35 µM; hit rate 1.2% among 290,000; AID 1822;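 active = inhibition above the campaign mean inhibition over all tested compounds plus 3 SD, cut at about 28% in these data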;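 note: 0% = plate median of test compound wells and 100% = 2 mM ZnCl2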
The depositor's hits bear a star; ? = inconclusive; / = no result given.

SMILES	PAFAH2 FP inh	PAFAH1B3 inh	pPAFAH inh	Pemphigus Ab inh	PAFAH1B2 inh	PfM18AAP inh
N#C/C(=N\Nc1ccc(S(=O)(=O)N2CCc3ccccc32)cc1)C(N)=S	24	14	24	103	26*	8
C[C@@H]1O[C@@H](OC2C(O)C(OCCc3ccc(O)c(O)c3)OC(CO)C2OC(=O)/C=C/c2ccc(O)c(O)c2)[C@H](O)[C@H](O)[C@H]1O (stereo partly specified)	/	/	46*	/	/	/
COCCNC(=O)/C(C#N)=C/C=C/c1ccccc1[N+](=O)[O-]	4	6	-6	/	5	-12
O=C1Nc2ccc(F)cc2C12Nc1ccccc1-c1nnc(SCc3ccccc3)nc1O2 (stereo unspecified)	17	0	13	100	14	-1
O=Nc1c(O)[nH]c2c(F)cccc12	5	20	4	85	7	-16
N#Cc1cccc(C(Br)S(=O)(=O)c2ccccc2)c1 (stereo unspecified)	/	/	/	100	/	/
CCOc1ccc(CN(C)C(=O)CNC(=O)c2ccc(Br)o2)cc1OC	0	1	3	101	7	0
O=C(O)COc1ccccc1C=NNC(=O)c1ccccc1NS(=O)(=O)c1cccs1	14	11	6	90	6	/
COc1ccc(OC)c(C2C3=C(CC(C)(C)CC3=O)Nc3nnnn32)c1 (stereo unspecified)	-1	10	29*	129	-2	-4
c1ccc2[nH]c(CCCc3nc4ccccc4[nH]3)nc2c1	-2	2	-2	124	7	-8
C=CCN(Cc1nc(-c2ccccc2)no1)C(=O)c1ccco1	2	-1	-2	109	2	2
Nc1ccc2nc(SCC(=O)c3ccccc3)sc2c1	-5	12	12	92*	4	7
COC(=O)c1ccc(N2CCc3ccccc32)c([N+](=O)[O-])c1	5	2	25*	96	7	4
COc1ccc(Nc2nc(N)c(C(=O)c3ccc(F)cc3)s2)cc1	3	8	31*	99	8	5
O=c1c2cc(-c3ccccc3)sc2ncn1/N=C/c1ccco1	8	-2	26*	98	4	-1
COc1cc(C(=O)N/N=C/c2coc3ccccc3c2=O)cc(OC)c1OC	1	6	5	98	3	30*
c1ccc(Nc2nc(-c3ccccc3)ns2)cc1	3	0	-2	58*	-1	0
COCC(=O)c1[nH]c2ccccc2c1C	2	6	1	93	-2	3
COc1ccc(Cl)cc1S(=O)(=O)Nc1ncn[nH]1	-1	6	0	98	7	23
CC(C)C(CCNCc1ccccn1)c1ccc(Cl)cc1 (stereo unspecified)	45*	35*	4	110	45*	1
CC(C)(C)[C@H]1COC(=O)[C@H](NC(=O)OCC2c3ccccc3-c3ccccc32)C/C=C\C[C@@H](CC(=O)N[C@@H](CO)Cc2ccccc2)C(=O)N1	4	17	7	98	6	/
COc1cccc2c1oc1c(SCc3nc4ccccc4[nH]3)nc(C)nc12	4	6	-11	103	2	/
COc1ccc(-c2nc(SCC(=O)Nc3cccc(S(N)(=O)=O)c3)n[nH]2)cc1	-2	6	/	?	6	/
O=C(NCc1ccc(F)cc1)C(c1ccccc1)c1ccccc1	-4	3	-3	106	-1	0
O=C(NCCc1ccccc1)c1nnc(CS(=O)(=O)c2ccccc2)o1	13	-3	28*	109	19	0
SMILES	PAFAH2 FP inh	PAFAH1B3 inh	pPAFAH inh	Pemphigus Ab inh	PAFAH1B2 inh	PfM18AAP inh
COc1cccc(C2C=C(c3ccc(Br)s3)Nc3ncnn32)c1OC (stereo unspecified)	5	10	6	109	2	32*
COc1ccc(CNC(=O)COC(=O)CCC2CCCCC2)cc1	10	6	31*	117	3	-6
O=C(O)c1ccc(Cn2cnc3scc(-c4ccccc4)c3c2=O)cc1	4	16	3	105	26*	-5
O=C(c1ccccc1)N1CCN(CC2CC=CCC2)CC1 (stereo unspecified)	-9	6	3	/	5	32*
COc1cc(NC(=O)CN2C(=O)COc3ccc(S(=O)(=O)N4CCCC4)cc32)cc(OC)c1	8	2	1	94	1	-1
Cc1cccn2c(=O)c(C=NCCO)c(NCc3ccco3)nc12	5	2	1	101	10	11
COCCSc1ccccc1C(=O)NCc1ccco1	1	-4	-2	96	0	30*
CC(=O)Nc1ccc(C(=O)OCc2ccc(Cl)cc2)cc1	31*	2	-1	102	23	4
CC(c1ccccc1)C(NC(=O)OCC1c2ccccc2-c2ccccc21)C(=O)O (stereo unspecified)	10	-12	8	107	29*	/
COc1ccc(NC(=O)Nc2ccc([N+](=O)[O-])cc2)cn1	-2	-3	8	99	7	-1
O=C(CCC(=O)N1CCN(c2ccc(C(F)(F)F)cn2)CC1)c1cccs1	12	-2	2	/	1	/
Nc1ccc(O)c(C(=O)O)c1	/	/	49*	/	/	/
CCOc1ccc(N2CC(C(=O)Nc3ccc(N4CCOCC4)cc3)CC2=O)cc1 (stereo unspecified)	4	-6	-3	-10*	-9	2
COc1cccc(-c2nc(-c3ccccc3)c(-c3ccccc3)[nH]2)c1OCC(=O)O	22	14	/	104	24*	3
COc1ccc(N2CSC3=C(C#N)C(c4cc(OC)ccc4OC)CC(=O)N3C2)c(OC)c1 (stereo unspecified)	6	11	11	108	1	18
Cc1cccc(NCc2cc(Cl)ccc2O)n1	-2	4	6	106	-4	-4
O=[N+]([O-])c1ccc(S(=O)(=O)CC2CSc3nc4ccccc4n32)cc1 (stereo unspecified)	-10	-3	-4	-10*	0	-5
Cc1ccc(S(=O)(=O)NCC2(c3ccccc3)CCOCC2)cc1	9	6	0	103	26*	-9
Cc1cc(C)cc(NS(=O)(=O)c2ccc(NC(=O)C3CCCCC3C(=O)O)cc2)c1 (stereo unspecified)	-3	-8	28*	107	-1	4
O=C(Nc1ccc(F)cc1)Nc1ccccc1NS(=O)(=O)c1cccs1	2	-1	2	87	15	-4
Cc1ccc(CC(=O)OCC(=O)NC2CCCC(C)C2C)cc1C (stereo unspecified)	39*	10	29*	90	4	-2
O=C(Nc1nc(-c2ccccc2)c(C(=O)c2ccccc2)s1)c1ccc(S(=O)(=O)N2CCCC2)cc1	-4	-3	4	-1.0*	0	1
O=C(COC(=O)COc1ccc(Cl)cc1)NCCCc1ccccc1	5	0	14	94	29*	/
O=C(Cc1ccc(Cl)cc1)NNC(=O)c1ccco1	9	5	3	104	12	-16

Source: PubChem BioAssay
